This is part of a sample that, as a whole, favours compounds with a hit. Of some 83,000 tested, about 20% had one in any assay.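 Assay: single dose, 48 h. Readout: percent growth (0 = no net growth; negative = cell death). Active: <10.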 Active and inactive are the calls of the source.

This experiment has as its system M14 melanoma. Description: NCI-60 one-dose screen, 48 h (100 = growth as untreated, 0 = no growth, -100 = all killed). The following applies: 10 µM unless noted.
Regarding `O=C1NC(=O)c2c1c1c3cc(Br)ccc3[nH]c1c1oc3ccc(F)cc3c21`, the growth was 20% (inactive). With `C#CCOc1ccc(/C=N/Nc2nc(-c3ccc(F)cc3)cs2)cc1OC`, the growth was 61.3% (inactive). Turning to `O=C1NC(=O)/C(=C/c2ccccc2OCc2cc3ccccc3nc2Cl)S1`, the growth is 120% (inactive). Regarding `Cc1ccc(NCC(=O)Cn2cc(COc3ccc(C=Nc4cnc5ccccc5c4)cc3)nn2)cc1`, the growth is 105% (inactive). Take `C/C(=N\N=C1/C(=O)Nc2ccccc21)c1ccc2c(c1)Nc1ccccc1S2`: the growth is 65% (inactive). `C/C(=N\N=C1/C(=O)Nc2ccc(Cl)cc21)c1ccc2c(c1)Nc1ccccc1S2`: the growth was -20.8% (active). Consider `CCN(CC)c1ccnc(CNCCSC(c2ccccc2)(c2ccccc2)c2ccc(C)cc2)c1`, for which the growth was -87.2% (active). As for `Cc1cc2c(cc1Cl)C(=O)/C(=C/c1ccccc1)O2`, the growth was 30.9% (inactive).

As for `COc1ccc(C(=O)/C=C/c2ccc(OCc3ccc(F)cc3)c(OC)c2)cc1OC`, the growth is 38.1% (inactive). Regarding `COc1cc(OC)c2c3nc4cc(C)c(C)cc4nc3n(CCN(C)C)c2c1`, the growth was 47.9% (inactive). The result for `N=C1N=C(SCc2nc3ccccc3[nH]2)NC(=O)/C1=C/c1ccc(Cl)cc1` reads 108% (inactive).

As to `COc1ccc(C2CC(c3ccc(S(=O)(=O)NCCNc4nc(Nc5ccc(F)cc5)nc(N(C)C)n4)cc3)=Nc3c(N)nc(N)nc3N2)cc1` (centres undefined), the growth is 81.9% (inactive). On to `O=C(Cn1nc(-c2ccccc2)ccc1=O)N/N=C/c1ccc(N2CCOCC2)cc1`, for which the growth is 102% (inactive). For `CC1(C)CC[C@]2(C(=O)O)CC[C@]3(C)C(=CCC4[C@@]5(C)C[C@@H](O)[C@@H]6OC(c7cccc(Br)c7)OC[C@@]6(C)C5CC[C@]43C)C2C1` (some centres undefined), the growth is 53.2% (inactive). As to `COc1ccc(C(=O)/C=C/c2ccc(OCc3ccccc3)c(OC)c2)cc1OC`, the growth is 62.3% (inactive). For the molecule `O=C(N=Nc1c(O)[nH]c2ccc([N+](=O)[O-])cc12)c1ccc2nc(-c3ccccc3)[nH]c2c1`, the growth is 83.8% (inactive). On to `C/C(=N\N=C\c1cc([N+](=O)[O-])ccc1Cl)c1ccc2c(c1)Nc1ccccc1S2`, for which the growth is 88.2% (inactive).

`C=C1CCC2C3(C)COC(c4ccc(F)cc4)OC3CCC2(C)C1C/C=C1/C(=O)OCC1O` (centres undefined): the growth is -68.1% (active).

Take `CCCSc1nc(NCCc2c[nH]c3ccccc23)c(C#N)c(-c2ccc(OC)cc2)n1`: the growth is 63.5% (inactive).

Consider `N/C(=N\c1nc2ccccc2s1)NC(=O)Nc1ccccc1Br`, for which the growth was 2.92% (active).

In the case of `O=C(Cn1c2c(sc1=O)[C@H]1[C@@H](O)[C@@H](O)[C@H](O)[C@@H]1CS2)N1CCOCC1`, the growth is 112% (inactive).

Regarding `COC(=O)/C=C/c1cccc2c1C(=O)NC(C)(c1cc3ccccc3oc1=O)N2` (centres undefined), the growth is 41.7% (inactive). Take `Brc1ccc(-c2n(Cc3ccc4ccccc4c3)c(-c3ccccc3)c(-c3ccccc3)[n+]2Cc2ccc3ccccc3c2)cc1`: the growth is -90.8% (active).

With `COc1ccc(NC(=O)Cn2c3c(sc2=O)[C@H]2[C@@H](O)[C@@H](O)[C@H](O)[C@@H]2CS3)cc1`, the growth is 103% (inactive).

Consider `Cc1cc2nc3c4ccccc4n(CCCN(C)C)c3nc2cc1C`, for which the growth was -74.4% (active). `O=S(=O)(Nc1cccc(-n2cnc3cc(-c4ccc(O)cc4)ccc32)c1)C1CC1`: the growth is 29.7% (inactive). For the molecule `CN(C)c1ccnc(CNCCSC2(c3ccc(C(F)(F)F)cc3)c3ccccc3C=Cc3ccccc32)c1`, the growth was -74.7% (active).

On to `CN(C)c1nc(NCCNS(=O)(=O)c2ccc(C3=Nc4c(N)nc(N)nc4NC(c4ccc(C(F)(F)F)cc4)C3)cc2)nc(Nc2ccc(F)cc2)n1` (centres undefined), for which the growth is 7.55% (active). Consider `O=C(NN1C(=O)/C(=C/C=C/c2ccc([N+](=O)[O-])o2)SC1=S)c1ccc(Cl)cc1`, for which the growth is -68.7% (active). On to `COCOc1ccc2c(=O)c(C)c(C(=O)N[C@@H](Cc3ccccc3)C(O)C(=O)NCCc3ccc(OC)cc3)oc2c1` (some centres undefined), for which the growth was 118% (inactive). Turning to `C#CCOc1cc(N(CC)CC)ccc1C(C(=O)NC(C)(C)C)N(C(=O)C1CCc2cc(F)ccc2O1)c1ccc(Br)cc1` (centres undefined), the growth is 68.3% (inactive). For the molecule `Cc1cc2nc3c4ccccc4n(CC4=NCCN4)c3nc2cc1C`, the growth was -79.2% (active). The result for `Cn1cc(-c2nc(N)nnc2-c2c[nH]c3ccc(F)cc23)c2cccnc21` reads 26.3% (inactive).

In the case of `COc1ccc(N2N=C(c3ccc4c(c3)OCO4)CC2c2cccc(NC(=O)CCNS(=O)(=O)c3ccc(Cl)cc3)c2)cc1` (centres undefined), the growth is 29.5% (inactive).
